Measurements reported in PubChem BioAssay (NCATS).
Results filed as inconclusive are left out. A number with no mark means an inactive call. Activity calls are given as the source filed them. Calls follow the shape of the dose curve; as a rule, active = well fitted inhibition curve with a large enough effect; inconclusive = small, poorly fitted or top-dose-only effect; inactive = flat fitted curve, though single readings scatter.

Assay: P-glycoprotein substrates identified in KB-8-5-11 adenocarcinoma cell line, qHTS therapeutic library screen (AID 1346987); also: nearly all actives have a fitted effect of over 65% in size
Conditions: KB-8-5-11 (P-gp overexpressing) viability, CellTiter-Glo, 72 h; series mostly up to 44.5 µM; activity change, negative = cytotoxicity: at the top concentration
How it was run: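 In this qHTS, P-gp-rich KB-8-5-11 cells received library compounds across a concentration range. Viability was quantified by luminescence after 72 h at 37 degree C.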
% is scaled to controls: 0 for no effect and ±100 for the full control effect.

| SMILES | outcome | activity change, negative = cytotoxicity |
| --- | --- | --- |
| C=C[C@H]1[C@H](O[C@@H]2O[C@H](CO)[C@@H](O)[C@H](O)[C@H]2O)OC=C2C(=O)OCC[C@]21O | inactive |  |
| Cc1c(CN(C)C(=O)/C=C/c2cnc3c(c2)CCC(=O)N3)oc2ccccc12 |  | -15.7% |
| CC1(O)CCC2C(C(=O)O)=COC(OC3OC(CO)C(O)C(O)C3OC(=O)/C=C/c3ccc(O)cc3)C21 (stereo not given) |  | 2.76% [at 17.3 µM] |
| CC1=C2[C@@H]([C@H](C)CC[C@H]2/C=C(\C)C(=O)O)[C@H](O)C1 |  | 9.08% |
| O=C(c1ccc(F)cc1)C1CCN(CCn2c(=O)nc3n(c2=O)CCCC3)CC1 |  | -1.96% |
